Compounds with a hit are over-represented: about 1.3% of the library has one in this group of screens.
Sa RN4220 lethal = kills Staphylococcus aureus RN4220; 330,000 tested, 0.33% active; S. aureus RN4220 growth, OD600, 16 h; inhibition, % (concentration not given with the values); AID 1259311; in the data active = inhibition above about 85%;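 also: plate controls were untreated cells for no effect and reference antibiotic for full effect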
PfHsp40 rescue = rescue of PfHsp40-mediated yeast toxicity; S. cerevisiae expressing PfHsp40, growth rescue, ATP luminescence; growth rescue, % at 12.5 µM; 340,000 tested, 0.68% active; in the data active = growth rescue above about 28%, passing the limit was not always enough; inconclusive = no clear call, values can overlap the other calls;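 also: yeast W303a lacking pdr1 and pdr3 grown in galactose medium; growth measured after three days at 30 °C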
MazEF act = increases E. coli MazEF RNase cleavage of RNA | P0AE70 | FAM/BHQ RNA-DNA oligo cleavage fluorescence, 5 h | activation, % at 20 µM | 350,000 tested, 0.32% active; in the data active = activation above about 50%
Target sequence (P0AE70 whole entry, looked up): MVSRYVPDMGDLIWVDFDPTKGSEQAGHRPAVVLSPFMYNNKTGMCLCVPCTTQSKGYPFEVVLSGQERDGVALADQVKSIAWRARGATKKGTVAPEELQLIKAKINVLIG
ugtP null kill = growth inhibition of S. aureus ugtP deletion strain. S. aureus RN4220 ugtP deletion, OD600 growth, 16 h. growth inhibition, % (concentration not given with the values). 330,000 tested, 0.54% active. AID 1259309; in the data active = growth inhibition above about 68%;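 also: plate controls were untreated wells for no effect and antibiotic for full effect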
TcdB inh = TcdB glycohydrolase inhibition | TcdB glycohydrolase enzymatic assay, plate reader | 350,000 tested, 0.24% active | P18177 | inhibition, % at 9.99 µM; in the data active = inhibition above about 10%
Mtb hypoxia inh = inhibitors of hypoxia-regulated fluorescent reporter in Mycobacterium tuberculosis; AID 1159583; fluorescence inhibition, % (test concentration not listed); 300,000 tested, 0.1% active; M. tuberculosis hypoxia-regulated fluorescent reporter, fluorescence; in the data active = fluorescence inhibition mostly above about 23%, no sharp cut-off; inactive = mostly below about 17%
Starred values were filed as active, the others as inactive; ? = inconclusive; · = no result shown; + = active, no number.

SMILES | Sa RN4220 lethal | PfHsp40 rescue | MazEF act | ugtP null kill | TcdB inh | Mtb hypoxia inh
O=[N+]([O-])c1ccc(N2CCCC2)c2ncccc12 | 6.4 | 1.8 | 101.4* | 3.3 | 1.3 | 23.8
Cn1cnc(S(=O)(=O)N[C@H]2CC[C@@H](CC(=O)NCC3CC3)O[C@@H]2CO)c1 | · | · | · | · | -0.9 | ·
CC1(C)c2ccccc2-n2c1cc1oc(=O)cc(O)c1c2=O | · | 59.7* | 5.7 | · | 1.5 | ·
CO[C@H]1CN(C)C(=O)c2cc(NC(=O)C3CCCC3)ccc2OC[C@H](C)N(CC2CC2)C[C@@H]1C | · | · | · | · | 0.8 | ·
CCCCCCCC(=O)NNC(=O)c1c(O)c2ccccc2n(CCC)c1=O | 97.9* | 3.0 | 13.8 | 78.1 | 0.7 | 3.2
O=C(/C=C/c1ccc(Cl)cc1)N1CCN(c2c(Cl)cccc2[N+](=O)[O-])CC1 | 21.4 | 3.4 | -2.2 | -5.5 | -0.9 | -0.8
CC(C)(O)C(=O)N=Nc1c(O)[nH]c2ccccc12 | 6.3 | 0.1 | 16.4 | -2.9 | 0.7 | 5.2
CC(CC(=O)Nc1ccc2c(c1)OCCO2)=NNC(=O)COc1ccc(C)cc1Br | 1.5 | · | · | -4.3 | · | -2.4
CC=Cc1ccc2n(c1=O)C[C@@H]1[C@@H](CO)[C@H](C(=O)Nc3ccccc3)N(CC)[C@H]21 (mixture of isomers) | · | · | · | · | 0.0 | ·
CC(C)(C)c1ccc(-n2nc(C#N)c(Cl)cc2=O)cc1 | 55.8 | 146.1* | -2.8 | 84.4 | 1.0 | 23.1
Cc1ccc2nc(-c3ccc(NC(=S)NC(=O)C(C)C)cc3)sc2c1 | -4.2 | -0.8 | -13.4 | 0.0 | 0.7 | ·
COC(=O)c1c(/N=C/N(C)C)sc2c1CCN(c1ncc(C(F)(F)F)cc1Cl)C2 | · | 1.6 | 50.6* | · | · | ·
COCC#Cc1ccc([C@@H]2[C@@H](CO)N3C(=O)CN(C(=O)CN4CCOCC4)C[C@@H]23)cc1 | · | · | · | · | -0.1 | ·
O=C(NN=Cc1cc([N+](=O)[O-])ccc1N1CCCC1)c1ccccn1 | 3.3 | · | · | 2.3 | · | 9.2
Cc1noc(C)c1S(=O)(=O)Nc1ccc2c(c1)C(=O)N([C@H](C)CO)C[C@H](C)[C@H](CN(C)S(=O)(=O)c1ccc(F)cc1)OCCCC[C@@H](C)O2 | · | · | · | · | 0.8 | ·
COc1ccc(NC(=O)CN2C(=O)NC(C)(c3ccc(C)cc3)C2=O)c([N+](=O)[O-])c1 (configuration not stated) | -0.6 | 2.4 | -10.8 | 0.6 | 0.6 | -9.1
COc1ccccc1/C=C1\SC(=S)N(NS(=O)(=O)c2ccccc2)C1=O | 87.5* | 0.2 | 0.1 | 69.7 | 0.3 | 9.9
CC=Cc1ccc2n(c1=O)C[C@H]1[C@H](CO)[C@@H](C(=O)NCC3CC3)N(C(C)=O)[C@@H]21 (mixture of isomers) | · | · | · | · | 0.2 | ·
COc1ccc(Nc2nc3cc(C)ccc3cc2C#N)c(OC)c1 | -2.1 | 0.7 | 62.2* | -2.4 | 1.5 | 1.9
Cc1noc(C)c1NC(=O)Nc1ccc2c(c1)C(=O)N(C)[C@@H]1CC[C@@H](CC(=O)NCc3ccc(Cl)cc3)O[C@@H]1CO2 | · | · | · | · | -0.3 | ·
CCC(=O)c1cn(CC(=O)Nc2ccccc2Cl)c2ccccc12 | 1.3 | 0.1 | 54.3* | -1.9 | 0.9 | -5.2
Cc1ccc(N=Cc2sc(O)c3ccccc23)c(C)c1 | 5.3 | -0.5 | 691.0* | 0.3 | · | 5.9
O=C(NN=Cc1c(Cl)nc2ccccn2c1=O)c1cccnc1 | 1.5 | · | · | -5.7 | · | -5.6
C[C@H](CO)N1C[C@H](C)[C@H](CN(C)S(C)(=O)=O)OCc2cnnn2CCCC1=O | · | · | 68.0* | · | 0.9 | ·
NC(=S)N/N=C/c1coc2ccc(Br)cc2c1=O | · | 38.3* | -57.5 | · | 0.3 | ·
SMILES | Sa RN4220 lethal | PfHsp40 rescue | MazEF act | ugtP null kill | TcdB inh | Mtb hypoxia inh
COc1ccc(CN(C)C[C@@H]2Oc3c(NC(=O)NC4CCCCC4)cccc3C(=O)N([C@H](C)CO)C[C@H]2C)cc1 | · | · | · | · | -0.3 | ·
CN1C(=O)c2cc(NC(=O)Cc3cccs3)ccc2OC[C@H]2O[C@H](CC(=O)N[C@H]3CCN(Cc4ccccc4)C3)CC[C@H]21 | · | · | · | · | -1.5 | ·
CCn1c(=O)c(C(=O)NNC(=O)c2ccccc2)c(O)c2ccccc21 | 11.0 | 167.6* | 5.4 | -6.1 | 1.0 | 6.3
COCCCNc1oc(-c2ccccc2F)nc1C#N | 1.1 | 34.4* | 5.2 | 1.4 | 1.4 | ·
CCN1C(=O)N(CC)C(=O)C2(Cc3ccccc3N3CCN(c4ccccc4)CC32)C1=O (configuration not stated) | 3.2 | · | -8.2 | 88.5* | 1.0 | 3.1
Cc1cc(C)nc(SCc2nnc(SCC(N)=O)n2Cc2ccco2)n1 | 2.7 | -0.1 | 8.3 | 10.3 | · | 6.5
COc1ccc(CC(=O)NN=C/C=C/c2cccc([N+](=O)[O-])c2)cc1OC | 0.7 | · | · | -2.7 | · | -0.3
Nc1nc(N)c2cc(S(=O)(=O)c3ccc4ccccc4c3)ccc2n1 | · | · | 53.0* | · | 1.4 | ·
C(=NNc1nc(-c2ccccc2)cs1)c1cccnc1 | -5.6 | · | · | -6.9 | · | 8.8
C(#Cc1ccccc1)C[N+]1(CC#Cc2cccc3ccccc23)CCCC1 | 88.0 | 1.5 | 25.3 | 98.5* | 1.3 | 19.1
COc1ccc(S(=O)(=O)N(CCc2ccccc2)CC(N)=O)cc1 | 5.7 | 104.5* | -2.3 | 2.6 | 0.4 | -2.2
O=C(Nc1ccc([N+](=O)[O-])cc1)Nc1nc(-c2ccc(Cl)s2)cs1 | 97.1* | 0.0 | -8.6 | 97.4* | 1.0 | 2.7
OCC[C@@H]1C[C@@H](O)[C@H](O)[C@@]2(Cc3ccccc3CO2)O1 | · | 45.6* | 0.2 | · | 0.3 | ·
CCCNC1=C(C)C(=O)C2=C(C1=O)C(COC(N)=O)[C@]1(OC)C3NC3CN21 (some centres not stated) | 99.4* | 1.5 | -18.3 | 97.3* | 0.9 | ·
Cc1ccc2c(c1)C(=O)N1[C@H]3c4ccccc4OC[C@@H]3[C@H](c3ccccc3)[C@]1(C)C(=O)N2 | · | 128.1* | 10.5 | · | · | ·
COCc1cn(CC[C@@H]2CC[C@@H](NC(=O)CCN3CCCCC3)[C@@H](CO)O2)nn1 | · | · | · | · | -6.9 | ·
O=C(/C=C/c1cn(CC(O)CN2CCCCC2)c2ccccc12)c1ccccc1 (configuration not stated) | 1.9 | -1.8 | -15.8 | 0.7 | 1.8 | 32.6*
Cc1nc2ccc([N+](=O)[O-])cc2nc1C | 7.2 | -0.4 | 4.7 | 1.8 | -0.5 | -1.4
O=[N+]([O-])c1ccc2[nH]c(O)c(N=Nc3ccc(F)cc3)c2c1 | -3.4 | -2.3 | 316.1* | -10.6 | 0.9 | 3.7
Cc1cc(NC(=O)CSc2cn(CCNC(=O)c3ccccc3)c3ccccc23)no1 | 5.0 | -1.0 | 2.5 | -3.4 | · | 7.0
COc1cccc(NC(=O)N[C@@H]2C=C[C@@H](CC(=O)NCc3ccccn3)O[C@@H]2CO)c1 | · | · | · | · | 0.1 | ·
Cc1cc(O)c(CN(C)C)c2c1C(=O)/C(=C/c1ccco1)O2 | 0.1 | 1.3 | -94.2 | -3.9 | -0.1 | -25.5
COc1cccc(C(=O)NN=Cc2ccc(OC)c(COc3ccccc3C(N)=O)c2)c1 | 0.2 | · | · | 10.2 | · | 8.6
O=[N+]([O-])c1ccc(OCCCn2cncn2)cc1 | 5.9 | 50.7* | -0.8 | 5.8 | -0.9 | 10.7
Cc1sc2nc(CN3CCN(S(=O)(=O)c4cccc5nonc45)CC3)[nH]c(=O)c2c1C | 1.4 | 0.3 | 2.3 | 1.9 | · | ·
COc1cc(-c2n[nH]c(=S)n2/N=C/c2cccn2C)cc(OC)c1OC | · | 2.5 | -3.9 | · | 11.4* | ·
